Assay outcomes from PubChem.
gsp antagonist: antagonizes gsp, the McCune-Albright syndrome mutation; gsp-mutant cells, cAMP HTRF, 30 min; Potency, µM (doses to about 76.9 µM), without a hit: at the highest dose activity change, negative = inhibition, most hits filed as inhibitors; 340,000 tested, 0.4% active; calls by dose curve; cell line not stated here;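 also: intracellular cAMP measured with PDE inhibitor Ro 20-1724 present during compound exposure; potency is read from the fitted curve at half-maximal effect; % is scaled to controls: 0 for no effect and ±100 for the full control effect; nearly all actives have a fitted effect of over 65% in size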
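Cells, 2000/well, grown 16–24 h in DMEM 10% FBS with 0.5 mg/ml G418, then compounds plus […] (300 uM addition stock), 30 min at 37C. cAMP read by HTRF (cAMP-d2 and anti-cAMP antibody-K in lysis buffer) after 30 min RT.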
Akt phos inh: blocks phosphorylation of Akt; Neuro2A IGF-stimulated pAkt S473 HTRF, 20 min; active compounds read low; 360,000 tested, 0.32% active; activity change, % for hits at 50 µM; AID 651550; in the data active = activity change below about -80%; inconclusive = mostly about -51% to -80%; also: % is scaled to controls: 0 for no effect and ±100 for the full control effect
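Neuro2A cells (4,500/well, DMEM with 0.5% FBS) were treated with compound at a single 50 µM final concentration, stimulated with 6 nM IGF for 20 min at 37 °C, and lysed. Phospho-Akt Ser473 was read by HTRF as 665/615 ratio ×10^4.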
gsp ag: activates gsp, the McCune-Albright syndrome mutation; gsp mutant cells, cAMP HTRF, 30 min; Potency, µM (highest dose often 76.9 µM), without a hit: top-dose activation (cAMP increase), most hits filed as activators; 340,000 tested, 0.13% active; active = well fitted activation curve with a large enough effect; inconclusive = small, poorly fitted or top-dose-only effect, or another doubt; inactive = no such curve, though single readings can be large or run the other way; cell line not stated here;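 also: phosphodiesterase inhibitor Ro 20-1724 added with compounds to block cAMP breakdown; potency is read from the fitted curve at half-maximal effect; nearly all actives have a fitted effect of over 60% in size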
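Cells in DMEM/10% FBS with G418 were pretreated with compounds in DMSO plus […] (300 uM stock) for 30 min at 37C. cAMP was measured by HTRF (cAMP-d2 plus anti-cAMP antibody-K) after 30 min at room temperature.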
RXFP1 ag: activates the human relaxin receptor RXFP1 | Q9HBX9 | HEK293T-RXFP1 cAMP TR-FRET, 30 min; response scale: percent of porcine relaxin response, buffer zero | Potency, µM (doses to about 57.5 µM), inactives show top-dose activation, hits mostly activators | 370,000 tested, 0.3% active | AID 2676; active = well fitted activation curve with a large enough effect; inconclusive = small, poorly fitted or top-dose-only effect; also: potency is read from the fitted curve at half-maximal effect; % is scaled to controls: 0 for no effect and ±100 for the full control effect; nearly all actives have a fitted effect of over 60% in size
Target sequence (Q9HBX9 whole entry, looked up): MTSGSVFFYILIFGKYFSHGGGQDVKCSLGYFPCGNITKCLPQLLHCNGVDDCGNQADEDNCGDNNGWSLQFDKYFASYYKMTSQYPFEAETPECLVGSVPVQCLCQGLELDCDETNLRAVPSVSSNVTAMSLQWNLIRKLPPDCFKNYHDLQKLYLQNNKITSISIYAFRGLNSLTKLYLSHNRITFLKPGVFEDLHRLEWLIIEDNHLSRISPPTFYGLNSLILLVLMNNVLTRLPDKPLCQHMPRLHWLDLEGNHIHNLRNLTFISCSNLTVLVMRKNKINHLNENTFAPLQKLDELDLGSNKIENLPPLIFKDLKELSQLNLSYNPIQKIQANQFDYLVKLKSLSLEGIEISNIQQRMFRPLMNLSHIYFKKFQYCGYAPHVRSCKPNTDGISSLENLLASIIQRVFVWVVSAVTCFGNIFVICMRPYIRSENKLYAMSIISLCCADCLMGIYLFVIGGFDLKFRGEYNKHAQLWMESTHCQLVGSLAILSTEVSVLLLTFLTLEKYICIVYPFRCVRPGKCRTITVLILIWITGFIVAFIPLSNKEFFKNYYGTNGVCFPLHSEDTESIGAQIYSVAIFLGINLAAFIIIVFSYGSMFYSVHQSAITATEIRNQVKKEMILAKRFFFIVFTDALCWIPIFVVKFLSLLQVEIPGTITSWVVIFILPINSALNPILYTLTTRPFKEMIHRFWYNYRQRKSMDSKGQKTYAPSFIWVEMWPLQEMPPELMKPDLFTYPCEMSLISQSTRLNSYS
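HEK293 cells stably expressing RXFP1, treated 30 min at 37C with compounds plus PDE4 inhibitor Ro 20174; cAMP measured by HTRF TR-FRET. Normalized to buffer and 29 nM porcine relaxin; EC50 by Hill fit.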
RXFP1 antagonist: RXFP1 (human) relaxin receptor antagonism; Q9HBX9; HEK293-RXFP1, relaxin-stimulated cAMP HTRF, 30 min; active compounds read low; activity change, negative = inhibition, % at 57.5 µM; 350,000 tested, 0.59% active; AID 1259400;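 active = activity change of -60% or lower, but not beyond a set lower limit; inconclusive = change between -60% and -40%, or beyond the set limit; inactive = change above -40%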; also: % is scaled to controls: 0 for no effect and ±100 for the full control effect
Numbers without * were called inactive; i = inactive; ? = inconclusive; . = not tested or not shown; ! = repeats disagree; [ ] = another dose, or the depositor's remark. Hits are enriched below; roughly 1.2% of the tested compounds scored in any of these assays.

SMILES | gsp antagonist | Akt phos inh | gsp ag | RXFP1 ag | RXFP1 antagonist
CC1=C/C(=N\OS(=O)(=O)c2ccccc2)C(C)=CC1=O | 28.2µM* | i | -29.3% | -2.7% | ?
Cc1cc(C)nc(N/N=C/C2=C(N3CCOCC3)C(=C/c3ccccc3)/CC2)n1 | 28.2µM* | i | 7.3% | 1.7% | 14.3
CC(C)(C)c1nc(SCC(=O)N2CCCC2)c2ccccc2n1 | . | i | 2.4%[15.4 µM] | -1.3% | -10.9
C=CCNC(=O)/C(C#N)=C/c1ccc(OS(=O)(=O)c2ccc(C)cc2)c(OC)c1 | 5.7% | i | -1.0% | 3.1% | -60.9*
CC1(C)CC(=O)C2=C(C1)c1c(ccc3ccccc13)NC2c1ccc(C(=O)O)cc1 (stereo unspecified) | -24.0% | i | -1.1% | 0.1% | 1.6
Cc1cccc(N2C(=O)CCSC23C(=O)N(Cc2ccc(F)cc2)c2ccccc23)c1 (stereo unspecified) | . | . | . | -2.0% | -63.1*
CCc1ccc(/C=C/C(=O)c2ccc(N3CCOCC3)cc2)cc1 | -14.8% | i | -4.0%[15.4 µM] | -2.7% | -92.1*
CCOC(=O)c1c(-c2cccs2)csc1N | 0.5% | i | 6.3%[15.4 µM] | 7.4% | -11.1
CCC(=O)N1CCN(c2nc(CC)nc3sc4c(c23)CCCC4)CC1 | 20µM* | i | 25.0%[15.4 µM] | 4.0% | 3.4
O=C(/C=C/C(Cl)(Cl)Cl)Nc1ccc(Cl)cc1 | -6.2% | i | ? | . | -72.6*
CC(CC(C#N)(c1ccccc1)C(C)C)N(C)C (stereo unspecified) | . | . | . | . | -4.5
COc1ccc2c(C(=S)N(C)CC(=O)O)cccc2c1C(F)(F)F | . | . | . | . | -2.5
CCCc1ccc(S(=O)(=O)N2CCC(c3nnc(-c4cccc(C)c4)o3)CC2)cc1 | . | . | . | 1.0% | -1.3
CCc1nc(C)cn1S(=O)(=O)c1ccc(Cl)c(Cl)c1OC | . | . | . | -2.5% | -1.4
CCOC(=O)c1ccc(N/C=C\C(=O)c2cccc(OC)c2)cc1 | 6.6% | i | ? | 0.2% | .
C=CCn1c(O)c(C2=c3ccccc3=NC2=O)c2ccccc21 | 11.0% | i | -28.5% | 1.1% | -95.3*
Cc1ccc(OCCn2cc(C#N)c3ccccc32)cc1 | 4.3% | -105.9%* | 14.4% | -1.0% | -11.5
OCCCNc1cc(-c2ccccc2)nc2cc(-c3ccc(F)cc3)nn12 | 35.5µM* | i | -1.4% | 4.4% | 11.4
COc1cccc(-n2c(-c3ccccc3)c[nH]c2=S)c1 | -16.9% | i | ? | -1.3% | -79.2*
NC(=S)n1[nH]c(-c2ccc([N+](=O)[O-])cc2)c(N=Nc2cccc(Cl)c2)c1=O | 25.1µM* | i | -9.7% | -1.8% | -7.3
S=C(Nc1ccc(Cl)c(Cl)c1)NC1CCN(Cc2ccccc2)CC1 | -2.7% | i | -22.4% | -0.2% | -60.8*
Cc1ccc(C)c(NS(=O)(=O)c2ccc3c(c2)CCCN3C(=O)C2CCC2)c1 | . | . | . | -0.2% | -63.4*
Oc1ccc(N=Nc2nc(-c3ccccc3)c(-c3ccccc3)[nH]2)cc1 | 28.2µM* | i | -16.0% | 0.0% | -8.4
CCc1ccc(N(C(=O)c2snc(C(N)=O)c2N)C(C(=O)NCC2CCCO2)c2cccs2)cc1 (stereo unspecified) | ? | i | -24.3% | -2.3% | ?
COC(=O)COc1ccc(S(=O)(=O)NCc2ccncc2)cc1 | 11.2µM* | i | -18.7% | 2.4% | .
SMILES | gsp antagonist | Akt phos inh | gsp ag | RXFP1 ag | RXFP1 antagonist
Cc1ccc(C(=O)C(=O)O)cc1C | . | . | . | . | -8.4
CCOC(=O)C1CCN(C(=O)c2sc3ncn(CC(=O)N4CCCCC4)c(=O)c3c2C)CC1 | . | i | 15.8µM* | . | 2.2
Cc1c(C(=O)NCc2ccc3c(c2)OCO3)oc2ccc(S(=O)(=O)N3CCCCCC3)cc12 | -13.6% | -112.3%* | 0.3% | 0.4% | 3.9
C=CCc1cccc2cc(-c3nc4ccc(C(=O)O)cc4[nH]3)c(=O)oc12 | . | . | . | 26.4% | -13.3
CCOc1cc(-c2ccc(OC(=O)c3ccccc3F)cc2)cc(=O)c2c(C)oc(C)c12 | . | . | . | -1.9% | -97.4*
COc1ccccc1CCNC(=O)c1ccc(OC)c(OC2CCN(C(C)C)CC2)c1 | 22.3% | i | -4.6%[15.4 µM] | -0.4% | -18.4
Cc1cc(OC(=O)c2ccccc2Cl)cc(=O)n1C | 39.8µM* | i | -18.3% | 1.6% | -21.0
O=C(Cn1cnc2nc3c(cc2c1=O)CCCC3)N1CCN(c2cccc(C(F)(F)F)c2)CC1 | . | . | . | -1.8% | -11.0
COc1ccc(C(NC(=O)c2c(F)c(F)c(F)c(F)c2F)c2ccccc2)cc1 (stereo unspecified) | 31.6µM* | i | -37.9% | -2.2% | ?
C=CCN=C1S/C(=C/c2cccc([N+](=O)[O-])c2)C(=O)N1CC=C | -5.7% | i | 2.5% | 4.2% | .
C=CC(=O)N1C/C(=C/c2ccccc2)C(=O)/C(=C\c2ccccc2)C1 | -17.3% | i | -0.1% | . | -115.6*
O=C1CC(N2CCC(c3nc4ccccc4s3)CC2)C(=O)N1Cc1ccccc1 (stereo unspecified) | 35.5µM* | . | 6.0% | 1.4% | -15.5
O=C(C1CCN(S(=O)(=O)Cc2ccccc2)CC1)N1CCN(c2ccccc2)CC1 | . | . | . | 23.9% | -8.8
O=C(Nc1ccc(S(=O)(=O)N2CCOCC2)cc1)c1cc(Cl)ccc1NS(=O)(=O)c1ccc(Cl)s1 | . | . | . | . | -34.4
CCN(CC)S(=O)(=O)c1ccc(NC(=O)C2COc3ccccc3O2)cc1 (stereo unspecified) | 0.3% | -120.6%* | 29.7% | 0.3% | 4.4
CCc1ccc(-n2c(N3CCN(c4cccc(C)c4C)CC3)nc3ccccc3c2=O)cc1 | . | . | . | 0.1% | -4.8
CN(C)c1cccc(C(=O)Nc2cccc(F)c2)c1 | -12.6% | i | -26.2% | 0.4% | -0.9
c1ccc(SSc2ccccn2)nc1 | 0.5% | i | -4.4%[15.4 µM] | . | -66.5*
COCC(C)NC(=O)C1CC(c2cccc(Br)c2)=NO1 (stereo unspecified) | 19.1% | -111.0%* | 16.1% | -0.4% | -5.2
Cc1ccc(-n2nc3c(=O)n(CC(=O)NCCC4=CCCCC4)nc(C)c3c2C)cc1 | -8.7% | . | 0.3% | 8.2% | -102.5*
